Measurements reported in PubChem BioAssay (NCATS).
Records with an inconclusive call do not appear. Calls of active or inactive are those of the source. Calls come from the whole dose curve; as a rule, active = well fitted curve in either direction with a large enough effect (not every such curve was filed as active); inconclusive = small, poorly fitted or top-dose-only effect, or another doubt; inactive = flat fitted curve, though single readings scatter.

Biological target: Mitogen-activated protein kinase 10 (Mus musculus) (UniProt Q61831)
Experiment: JNK3 AlphaScreen Assay (AID 530);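 note: kinase came from lysate of stimulated human HepG2 cells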
Conditions: JNK3 lysate, c-Jun phosphorylation; series mostly up to 57.1 µM
Summary of the method: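 Phosphorylation of biotinylated GST-cJun(1-79) at Ser73 is measured by AlphaScreen proximity luminescence. Enzyme is JNK3 in HepG2 lysates activated with interleukin-1beta and tumor necrosis factor alpha; ATP is 10 uM final.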

Potency, inactive:
CCC/C=C(\CCC)C(NC(=O)c1cccs1)c1ccc(C(=O)OC)cc1 (stereo not drawn)
C[C@@H](C(=O)O)[C@H]1C[C@]1(C)[C@H](NC(=O)OCc1ccccc1)c1ccccc1
COc1ccc2nc3c(cc2c1)Cc1ccccc1-3
c1ccc2c(c1)Cc1cc3cc4c(cc3nc1-2)OCO4
C[C@@H](C(=O)Nc1ccc2ccccc2c1)[C@H]1C[C@]1(C)[C@H](NP(=O)(c1ccccc1)c1ccccc1)c1ccccc1
CCC/C=C(\CCC)C(NS(=O)(=O)c1cccc2cccnc12)c1ccc(-c2ccccc2)cc1 (stereo not drawn)
CC(C)C[C@@H](CC(=O)N[C@@H](CCC(=O)O)CC(=O)O)NC(=O)[C@@H]1CCCC[C@H]1NC(=O)C[C@H](CCCN)NC(=O)C[C@H](CO)NC(=O)[C@@H]1CNCC[C@H]1N
CCCCCCN(C(=O)CCCCCN1C(=O)NC(c2ccc(-c3ccccc3)cc2)C(C(=O)OCc2ccccc2)=C1C)C(C(=O)NCCCC)c1ccc(OCC(=O)OC)c(C(=O)OC)c1 (stereo not drawn)
C[C@@H](C(=O)NCc1ccc(S(C)(=O)=O)cc1)[C@@H]1C[C@@]1(C)[C@@H](NC(=O)OCc1ccccc1)c1ccccc1
CCC[C@@H]1C[C@@]1(CCC)C(NC(=O)c1ccco1)c1ccc(Cl)cc1 (stereo partly drawn)
CCCC[C@@H]1C[C@H]1C(NC(=O)c1cccs1)c1ccc(C(F)(F)F)cc1 (stereo partly drawn)
CCCCCC1=C2CNC(CC(C)C)(C(=O)OC)C=C2C(C)C1=O (stereo not drawn)
COC(=O)[C@@]1(Cc2ccc(OC)cc2)[C@H]2c3cc(C(=O)N4CCCC4)n(Cc4cc(F)cc5c4OCOC5)c3C[C@H]2CN1C(=O)c1ccccc1
